Screening data: PubChem BioAssay, National Center for Advancing Translational Sciences (NCATS)
This is one part of a sample in which hits are shown more often than they occur.
KDM5B inhibitor: inhibitors of human KDM5B histone demethylase | Q9UGL1 | KDM5B demethylase, FDH-coupled NADH fluorescence (FDH is formaldehyde dehydrogenase) | Potency, µM (series often up to 57.7 µM), most hits filed as inhibitors | 220,000 tested, 2.6% active | AID 1347165; active means well fitted inhibition curve with a large enough effect; further: 0% is about no effect; nearly all actives have a fitted effect of over 70% in size
Target sequence (Q9UGL1 whole entry, looked up): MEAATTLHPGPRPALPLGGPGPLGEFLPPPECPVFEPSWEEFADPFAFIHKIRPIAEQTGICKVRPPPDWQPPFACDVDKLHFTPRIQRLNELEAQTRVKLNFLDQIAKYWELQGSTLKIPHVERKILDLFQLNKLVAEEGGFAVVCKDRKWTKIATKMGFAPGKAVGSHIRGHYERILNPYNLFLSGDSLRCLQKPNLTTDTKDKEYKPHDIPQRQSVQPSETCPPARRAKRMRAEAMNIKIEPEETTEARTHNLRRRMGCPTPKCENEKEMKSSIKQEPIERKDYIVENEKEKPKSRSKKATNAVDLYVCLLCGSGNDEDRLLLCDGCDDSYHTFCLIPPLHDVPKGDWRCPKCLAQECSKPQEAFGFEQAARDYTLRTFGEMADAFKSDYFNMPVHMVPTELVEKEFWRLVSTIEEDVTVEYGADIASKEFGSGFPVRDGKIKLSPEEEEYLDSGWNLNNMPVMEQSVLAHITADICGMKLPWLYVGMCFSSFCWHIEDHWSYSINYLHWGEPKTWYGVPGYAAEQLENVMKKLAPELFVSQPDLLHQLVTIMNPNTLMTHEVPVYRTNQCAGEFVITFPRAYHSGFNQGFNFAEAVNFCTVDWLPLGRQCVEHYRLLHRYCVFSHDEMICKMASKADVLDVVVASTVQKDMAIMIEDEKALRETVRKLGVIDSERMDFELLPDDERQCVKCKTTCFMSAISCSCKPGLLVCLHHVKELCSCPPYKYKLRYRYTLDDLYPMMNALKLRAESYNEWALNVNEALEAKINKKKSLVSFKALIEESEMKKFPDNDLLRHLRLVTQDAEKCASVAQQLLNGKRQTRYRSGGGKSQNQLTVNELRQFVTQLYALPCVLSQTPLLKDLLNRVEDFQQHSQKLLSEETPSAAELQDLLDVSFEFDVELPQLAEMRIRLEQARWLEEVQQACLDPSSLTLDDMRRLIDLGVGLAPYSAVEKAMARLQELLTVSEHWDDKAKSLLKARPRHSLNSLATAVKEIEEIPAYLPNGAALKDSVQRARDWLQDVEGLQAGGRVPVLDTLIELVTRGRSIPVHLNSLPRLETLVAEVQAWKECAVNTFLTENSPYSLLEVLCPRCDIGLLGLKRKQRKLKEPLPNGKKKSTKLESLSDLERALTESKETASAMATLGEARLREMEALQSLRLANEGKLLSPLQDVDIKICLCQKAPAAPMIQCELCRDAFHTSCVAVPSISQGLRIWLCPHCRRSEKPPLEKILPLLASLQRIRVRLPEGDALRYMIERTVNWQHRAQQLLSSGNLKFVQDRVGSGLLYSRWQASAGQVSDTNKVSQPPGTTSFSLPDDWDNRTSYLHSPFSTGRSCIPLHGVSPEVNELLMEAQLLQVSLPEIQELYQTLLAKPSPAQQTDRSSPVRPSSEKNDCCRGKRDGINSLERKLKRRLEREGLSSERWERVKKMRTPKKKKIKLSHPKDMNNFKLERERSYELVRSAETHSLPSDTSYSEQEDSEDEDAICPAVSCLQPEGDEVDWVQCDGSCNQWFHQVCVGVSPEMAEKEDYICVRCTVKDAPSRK
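Coupled FDH/NAD⁺ fluorescence readout. KDM5BΔAP 200 nM final; compound titration, 10 min RT preincubation; substrate mix 12.5 µM H3K4me3, 25 µM 2-OG, 50 µM Fe(II), 100 µM ascorbate, 0.25 mM NAD⁺, 0.25 U/mL FDH; ΔRFU over 30 min.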
Active calls of the source: *; i = inactive. Potency means the concentration at half of the fitted maximal effect.

SMILES | KDM5B inhibitor
CCCN1CCN(c2ncnc3sc(C(=O)Nc4ccc(OC(F)(F)F)cc4)c(C)c23)CC1 | i
COC(=O)c1ccccc1NS(=O)(=O)c1cc2c(cc1C)N(C)CCO2 | i
O=C(CC1CCOC2(CCN(C3CCN(Cc4ccccc4)CC3)CC2)C1)N1CCCC1 (centres undefined) | i
COc1ccc(CNC(=O)C2CC(=O)N(c3n[nH]c4cccc(F)c34)C2)cc1 (centres undefined) | i
CC(C)NC(=O)N[C@H]1CCN2C(=O)c3cc(-c4ccc5c(c4)OCO5)ccc3NC(=O)[C@@H]2C1 | 31.6µM*
CCc1ccc(C(=O)NC2CCN(c3cn[nH]c(=O)c3)CC2)cc1 | i
CCOC(=O)c1coc(CNC(=O)c2coc(C)c2)c1 | i
O=C(Nc1ccc(Cl)cc1)C1Sc2nnc(-c3ccccc3)n2NC12CCCCC2 (centres undefined) | i
Cc1ccc(-c2ccccc2CN)c(C)c1 | i
Cn1c(=O)c2c(ncn2CC(=O)Nc2ccc(Cl)c([N+](=O)[O-])c2)n(C)c1=O | i
CS(=O)(=O)N1CCCCC1C(=O)NC1CCCC1 (centres undefined) | i
O=C(NCc1ccccc1)c1nc2c(o1)CCN(Cc1ccc(F)cc1)CC2 | i
Cc1nocc1C(=O)N1CCCn2ccnc2C1c1cnn(C)c1 (centres undefined) | i
CC(NC(=O)c1ccccc1I)C1CC2CCC1C2 (centres undefined) | i
O=C(NC[C@H]1Cn2c(-c3ccccc3)cnc2CO1)c1cnccn1 | i
O=C(c1ccc(Cl)cc1)c1ccccc1C(=O)N1CCN(C(=O)CC2CCCC2)CC1 | i
Cc1c(C#N)c(NC(=O)CN2CCN(CC(=O)N3CCCC3)CC2)n(C2CCCCC2)c1C | i
COc1ccc(N2C(=O)CSC23C(=O)N(CC(=O)Nc2ccccc2OC)c2ccccc23)cc1 (centres undefined) | i
COCC1CCN(c2ccc(-c3nc(-c4ccccc4C)no3)cn2)C1 (centres undefined) | 31.6µM*
CN1C(=O)c2cccn2CC1CNC(=O)NCCc1ccccc1 (centres undefined) | i
Fc1ccc2nc([C@H]3CCN(Cc4ncc[nH]4)C3)[nH]c2c1 | 28.2µM*
COC(=O)C1=C(C)N(C)C(=O)NC1c1ccc(Br)o1 (centres undefined) | i
Cc1cccc(CN2CCCC(O)(CNCc3ncccc3C)C2=O)c1 (centres undefined) | 28.2µM*
O=C(COc1ccc(F)cc1)NCC1Cn2cccc2CN1Cc1ccccc1 (centres undefined) | 25.1µM*
O=C(c1ccccc1)N1CCC2(CC1)C(=NC1CCCCC1)NC(=O)N2c1cc(F)cc(F)c1 | i
SMILES | KDM5B inhibitor
COc1cccc(-c2nc(-c3c(C)noc3C)cc3c2cc(C)n3CCN(C)C)c1OC | 39.8µM*
O=S(=O)(c1cccnc1)N1CCc2onc(-c3cccc4ccccc34)c2C1 | 31.6µM*
CCOc1ccc2c(n1)CCN(C(=O)Cc1ccccc1C)C2 | i
O=C(/C=C/c1ccc(OCc2ccccc2)cc1)c1ccc(N2CCOCC2)cc1 | i
CCN1CCN(CCNc2ncncc2-c2nc(-c3ccccc3)no2)CC1 | i
COc1ccc(C(=O)NC2CCCN(c3cc(-c4ccc(Cl)cc4)[nH]n3)C2)cc1 (centres undefined) | i
Cc1nc2ncccn2c1C(=O)N1CCC(=O)N(CC2CC2)C(C(C)C)C1 (centres undefined) | 28.2µM*
Cc1ccc(NC(=O)N2CCCCCCNC(=O)[C@@H]3CCCC[C@@H]32)cc1C | i
CC(C)(C)NC(=O)N1CCCN(c2ccc(C(F)(F)F)cn2)CC1 | i
O=C(NCc1ccc(Cl)nc1)c1ccc2ccnn2c1 | 35.5µM*
O=C(CCC1CCN(S(=O)(=O)c2ccccc2)CC1)NCc1ccc(F)cc1 | i
Cc1cccc(C(C)C)c1NC(=O)CCl | i
Cc1nnc(-c2cc(-c3cccc(CO)c3)ccn2)n1CCN1CCOCC1 | i
COc1ccccc1CC(=O)NC1CCN(c2cc(-c3ccccc3)[nH]n2)C1 (centres undefined) | 15.8µM*
Cc1cccc(CN2CCCC(O)(CN3CCC(C)CC3)C2=O)c1 (centres undefined) | i
COc1ccc(S(=O)(=O)NCc2nc3nc(C)cc(C)n3n2)cc1 | i
O=C(c1ccccc1Oc1ccccc1)N1CCC(c2nc3ccccc3o2)CC1 | i
Cc1c(C(=O)Nc2cccc(Cl)c2)sc2ncnc(N(C)c3ccccc3)c12 | i
CCCOC1CCCN(C(=O)c2cc(Cl)ccc2OC2CCN(C(C)=O)CC2)C1 (centres undefined) | i
Cc1nnc(-c2cc(NCc3cccs3)ccn2)n1C1CCCCC1 | i
O=C(c1ccc2c(c1)OCO2)N1CCCN(c2cc(-c3ccc(Br)cc3)[nH]n2)CC1 | i
CCn1cnnc1-c1nn(C)c2c1CN(C(=O)CCC(=O)N1CC(=O)Nc3ccccc31)CC2 | 14.1µM*
O=C1CCC(C(=O)OCc2c(Cl)cccc2Cl)=NN1 | i
Cc1noc(C)c1-c1cc2c(c(-c3ccccc3F)c1)C(=O)N(C)C2 | i
CC(C)C(NC(=O)c1cccs1)c1ccc2c(c1)OCCCO2 (centres undefined) | i
SMILES | KDM5B inhibitor
COc1ccc(C(=O)NCC2Cn3cccc3C(=O)N2CC(C)C)cc1 (centres undefined) | i
COc1ccc(-n2nc(C3CCCN(CC4CCCCC4)C3)[nH]c2=O)cc1 (centres undefined) | i
COc1ccc(NC(=O)Cn2c(C)cc3nc4n(c(=O)c32)CCCCC4)cc1Cl | i
Cc1ccc2c(c1)Oc1ccc(S(=O)(=O)N(C)c3ccc(C)c(C)c3)cc1C(=O)N2 | i
COC[C@@H]1CN(Cc2cnn(C)c2)C[C@H]1C(=O)N(C)C | i
CN1CCCC2(C1)CN(Cc1cccnc1)c1ccc(C(=O)NCc3cccs3)cc12 (centres undefined) | i
Cc1ccc(-c2cnc(CCC(=O)NCC(c3cccc(F)c3)N(C)C)o2)cc1 (centres undefined) | i
COc1ccc(-c2noc([C@@H]3C[C@H](NS(=O)(=O)c4ccc(OC)cc4)CN3C)n2)cc1 | i
COc1ccccc1-c1ccnc(-n2ncc(C(=O)NCCc3cccnc3)c2C2CC2)n1 | 31.6µM*
O=C(O)CCC(=O)N1CCN(C2CCNCC2)C(=O)C1 | i
CCN(CC)c1nc2ccccc2nc1C(=O)Nc1ccc(Cl)cc1 | i
CN1C[C@@H](NC(=O)Nc2ccccc2)C[C@H]1c1nc(-c2ccccc2)no1 | 35.5µM*
CCCS(=O)(=O)N1CCCC1c1noc(COc2ccc(C)cc2)n1 (centres undefined) | i
COc1ncccc1N1CC2(COCC(=O)N(Cc3cccc(OC(F)(F)F)c3)C2)C1 | 7.08µM*
CN(C)Cc1ccc(CNC(=O)c2nn(-c3ccc(F)cc3)c3c2CCC3)cc1 | i
O=C(Cn1cccc1-c1nc(-c2ccc(F)cc2)no1)NCCc1ccc(Cl)cc1 | i
COc1ccc(C(=O)Nc2ccc(-c3noc([C@@H]4CCCN4CCCc4ccccc4)n3)cn2)cc1 | 25.1µM*
COc1ccc2[nH]c(=O)c(CN(C)S(=O)(=O)c3ccc(C)cc3)cc2c1 | i
CCN(CC)C(=O)c1cc(-c2ccncc2)nc2ccccc12 | i
Cc1nc(-c2cccc(NC(=O)N3CCCC3c3c(C)noc3C)c2)cs1 (centres undefined) | i
O=C(CCc1nc2sc3c(c2c(=O)[nH]1)CCC3)NCc1ccccc1 | i
O=C1Nc2ccc(-c3ccc4c(c3)OCO4)cc2C(=O)N2C[C@@H](NS(=O)(=O)c3ccc(F)cc3)C[C@@H]12 | 31.6µM*
COc1cccc(C2C3=C(CC(C)(C)CC3=O)Nc3nc(-c4cc(OC)c(OC)c(OC)c4)nn32)c1 (centres undefined) | i
Cc1ccc(NC(=O)C(C#N)=C2CCCC2)cc1 | i
